Assay outcomes: PubChem, National Center for Advancing Translational Sciences (NCATS)
Sampled rows, rich in hits. Any-hit rate of the full collection: about 1.6%.
RXFP1 antagonist: qHTS Assay for Antagonists of the Relaxin Receptor RXFP1; Relaxin receptor 1 (Homo sapiens), Q9HBX9; AID 1259400, 2018; 350,000 compounds, 0.59% hits; HEK293-RXFP1, relaxin-stimulated cAMP HTRF, 30 min; stronger effect = lower value; activity change, negative = inhibition, % at 57.5 µM;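 active = activity change of -60% or lower, but not beyond a set lower limit; inconclusive = change between -60% and -40%, or beyond the set limit; inactive = change above -40%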; note: % is set by controls: 0 for no effect and ±100 for the full control effect
Target sequence (Q9HBX9 whole entry, looked up): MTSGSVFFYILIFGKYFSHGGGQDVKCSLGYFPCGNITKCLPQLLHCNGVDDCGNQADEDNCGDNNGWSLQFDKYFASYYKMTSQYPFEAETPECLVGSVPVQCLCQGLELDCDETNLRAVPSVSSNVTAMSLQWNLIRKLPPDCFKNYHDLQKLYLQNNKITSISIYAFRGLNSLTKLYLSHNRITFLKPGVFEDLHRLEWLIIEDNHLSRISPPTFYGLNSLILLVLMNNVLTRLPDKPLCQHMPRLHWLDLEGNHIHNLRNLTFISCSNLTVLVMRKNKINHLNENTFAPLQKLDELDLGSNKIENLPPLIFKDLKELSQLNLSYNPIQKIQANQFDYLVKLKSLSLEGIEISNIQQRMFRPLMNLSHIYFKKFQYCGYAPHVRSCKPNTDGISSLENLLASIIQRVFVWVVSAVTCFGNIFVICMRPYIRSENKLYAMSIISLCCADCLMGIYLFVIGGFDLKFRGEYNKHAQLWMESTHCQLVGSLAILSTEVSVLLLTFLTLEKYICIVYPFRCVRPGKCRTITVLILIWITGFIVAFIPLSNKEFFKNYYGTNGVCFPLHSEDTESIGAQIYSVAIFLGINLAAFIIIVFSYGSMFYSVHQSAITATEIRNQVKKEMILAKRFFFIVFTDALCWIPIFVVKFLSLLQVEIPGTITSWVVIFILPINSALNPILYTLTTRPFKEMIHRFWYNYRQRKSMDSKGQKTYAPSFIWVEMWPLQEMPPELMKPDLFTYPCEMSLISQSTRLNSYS
gsp antagonist: qHTS for Antagonists of gsp, the Etiologic Mutation Responsible for Fibrous Dysplasia/McCune-Albright Syndrome: qHTS | gsp-mutant cells, cAMP HTRF, 30 min | Potency, µM (doses to about 76.9 µM), for inactives: at the highest dose activity change, negative = inhibition, most hits filed as inhibitors | 340,000 compounds, 0.4% hits | AID 624288, 2012; calls by dose curve; cell line not stated here;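 note: intracellular cAMP measured with PDE inhibitor Ro 20-1724 present during compound exposure; potency is the fitted concentration of half-maximal effect; % is set by controls: 0 for no effect and ±100 for the full control effect; nearly all actives have a fitted effect of over 65% in size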
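Cells in G418 medium, seeded 16-24 h, 37C; buffer exchange to DPBS + 1 mM CaCl2, 0.5 mM MgCl2, 0.05% BSA; cpds in DMSO + […] (300 uM stock), 30 min 37C; HTRF cAMP detection.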
Giardia killer: Small Molecules that selectively kill Giardia lamblia: qHTS. Giardia lamblia trophozoite viability. activity change, % at 7.66 µM, hits read low. 340,000 compounds, 0.15% hits. AID 540267, 2011; in the data active = activity change below about -80%; inconclusive = between about -30% and that limit;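 note: parasites exposed to compound for two days anaerobically before the ATP read; % is set by controls: 0 for no effect and ±100 for the full control effect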
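ATP-content bioluminescence gauges trophozoite survival. Cells (100/well) receive compound and incubate anaerobically for 48 hrs at 37 deg C; detection reagent follows for 15-30 min at room temperature.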
gsp agonist: qHTS for Agonist of gsp, the Etiologic Mutation Responsible for Fibrous Dysplasia/McCune-Albright Syndrome: qHTS; gsp mutant cells, cAMP HTRF, 30 min; Potency, µM (doses to about 76.9 µM), inactives show at the top dose activation (cAMP increase), usual class: activators; 340,000 compounds, 0.13% hits; active = well fitted activation curve with a large enough effect; inconclusive = small, poorly fitted or top-dose-only effect, or another doubt; inactive = no such curve, though single readings can be large or run the other way; cell line not stated here;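 note: phosphodiesterase inhibitor Ro 20-1724 added with compounds to block cAMP breakdown; potency is the fitted concentration of half-maximal effect; nearly all actives have a fitted effect of over 60% in size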
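Cells in DMEM/10% FBS with G418 were pretreated with compounds in DMSO plus […] (300 uM stock) for 30 min at 37C. cAMP was measured by HTRF (cAMP-d2 plus anti-cAMP antibody-K) after 30 min at room temperature.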
RXFP1 agonist: qHTS Assay for Agonists of the Relaxin Receptor RXFP1; HEK293T-RXFP1 cAMP TR-FRET, 30 min; response scale: percent of porcine relaxin response, buffer zero; Potency, µM (series often up to 57.5 µM), inactives show top-dose activation, hits mostly activators; 370,000 compounds, 0.3% hits; Relaxin receptor 1 (Homo sapiens), Q9HBX9; active = well fitted activation curve with a large enough effect; inconclusive = small, poorly fitted or top-dose-only effect; note: potency is the fitted concentration of half-maximal effect; % is set by controls: 0 for no effect and ±100 for the full control effect; nearly all actives have a fitted effect of over 60% in size
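HEK293T cells stably expressing RXFP1 were pretreated with the PDE4 inhibitor Ro 20174, exposed to compounds for 30 min at 37C, lysed, and cAMP was read by TR-FRET. Data normalized to buffer (basal) and 29 nM porcine relaxin (100%).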
FBPA coupling cs: qHTS Assay for Inhibitors of Fructose-1,6-bisphosphate Aldolase from Giardia Lamblia: Coupling assay counterscreen. 290,000 compounds, 0.67% hits. activity change, negative = inhibition, % at 58.2 µM, hits read low. AID 2472, 2010. coupling enzyme system counterscreen, AmpLite Red fluorescence; in the data active = activity change below about -30%; note: % is set by controls: 0 for no effect and ±100 for the full control effect
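Fluorescence at 525 nm excitation and 598 nm emission measured inhibition of the coupled detection system without aldolase. Compounds (at 57.5 uM final) were preincubated 10 min at room temperature with coupling enzyme reagent before a 20 min substrate/AmpLite Red step.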
An asterisk follows results filed as active; ! = repeats disagree; [ ] = remark or other dose.

For Cc1noc(C)c1-c1ccc2ncnc(NCc3ccccc3F)c2c1 the results were FBPA coupling cs -1.
Screening COc1ccc(N/C=C2\CCc3ccccc3C2=O)cc1 returned RXFP1 antagonist 1, gsp antagonist -21%, Giardia killer -14, gsp agonist 9%, RXFP1 agonist -3% and FBPA coupling cs -39*.
Screening CCCn1cc(S(=O)(=O)c2cc(C)ccc2C)c(=O)c2cc(F)c(N3CCCCCC3)cc21 returned RXFP1 antagonist -11 and RXFP1 agonist 3%.
`CCOC(=O)c1c(NC(=O)CCC(=O)O)sc2c1CC(C)(C)OC2` gave RXFP1 antagonist -22, gsp antagonist -27%, Giardia killer -11, gsp agonist 3%[15.4 µM], RXFP1 agonist -2% and FBPA coupling cs 6.
`CN(CC(=O)Nc1ccccc1Cl)C(=O)COC(=O)c1cnccn1` gave RXFP1 antagonist 7, gsp antagonist -1%, Giardia killer 13, gsp agonist inconclusive and RXFP1 agonist 0%.
`C[n+]1c2cc(N)ccc2cc2ccc(N)cc21` (tested in a mixture with another compound) gave RXFP1 antagonist -9.
For O=C(Nc1ccc(F)cc1)Nc1ccc2snnc2c1 the results were RXFP1 agonist -2%.
Screening CCn1c(SCC(=O)Nc2sccc2C(N)=O)nnc1C1CC1 returned RXFP1 antagonist -12, gsp antagonist 50µM*, Giardia killer -4, gsp agonist 5% and RXFP1 agonist 1%.
Screening Cc1cc2c(c(=O)o1)C1O[C@](c3ccsc3)(Cc3cc(C#N)ccc31)O2 returned RXFP1 agonist 1%[11.5 µM] and FBPA coupling cs -4.
For O=C(Nc1nnc(-c2ccncc2)o1)c1cccc(N2C(=O)CCC2=O)c1 the results were RXFP1 antagonist -7, gsp antagonist 6%, Giardia killer 15, gsp agonist -11%[15.4 µM], RXFP1 agonist 1% and FBPA coupling cs 0.
`COC(=O)c1ccc2c(=O)n(CCCN3CCOCC3)c(=S)[nH]c2c1` gave RXFP1 antagonist 8, gsp antagonist 4%, Giardia killer -15, gsp agonist -4%, RXFP1 agonist 1% and FBPA coupling cs 3.
`CCC(C)NCCOCCOc1ccc(Cl)c(C)c1C` (stereo not given) gave RXFP1 antagonist -68*, gsp antagonist 9%, Giardia killer -1, gsp agonist 1%, RXFP1 agonist 0% and FBPA coupling cs 1.
Screening CCCCn1c(SCC(=O)NCc2ccccc2)nc2ccc(N3CCOCC3)cc2c1=O returned RXFP1 antagonist -11, gsp antagonist -13%, Giardia killer 1, gsp agonist inconclusive, RXFP1 agonist 11% and FBPA coupling cs -37*.
`Cc1ccc(NC(=O)CN2C(=O)S/C(=C/c3ccc(O)c([N+](=O)[O-])c3)C2=O)cc1C` gave RXFP1 antagonist -63*, gsp antagonist inconclusive, Giardia killer -82*, gsp agonist 16%[15.4 µM], RXFP1 agonist 0% and FBPA coupling cs 7.
`CC1(C)Cc2c(C#N)c(NC3CCCCC3)nc(-c3ccco3)c2CO1` gave RXFP1 agonist 2% and FBPA coupling cs -30*.
Screening CCOC(=O)c1cc2c(=O)n3ccccc3nc2n(Cc2ccco2)c1=NC(=O)c1ccccc1OCC returned RXFP1 antagonist -5, gsp antagonist -9%, Giardia killer 22, gsp agonist 11%[15.4 µM], RXFP1 agonist 28µM* and FBPA coupling cs 7.
Cc1nn(CCCC(=O)NCCCN2CCN(C)CC2)c(=O)c2c1sc1ccccc12 was read as RXFP1 antagonist 2, gsp antagonist 3%, Giardia killer 1, gsp agonist -20%, RXFP1 agonist 6% and FBPA coupling cs -6.
`Cc1ccc(C(=O)/C=C/C(=O)c2ccc(C)cc2)cc1` gave RXFP1 antagonist -67*, gsp antagonist 2%, Giardia killer 12, gsp agonist 4%[15.4 µM], RXFP1 agonist -2% and FBPA coupling cs 2.
Screening O=C(Nc1nc(-c2cccs2)c(C(=O)C(F)(F)F)s1)c1ccco1 returned RXFP1 antagonist 1, gsp antagonist -2%, Giardia killer 7, gsp agonist inconclusive, RXFP1 agonist 25µM* and FBPA coupling cs 13.
Screening CC(C)=NOC[C@@H](O)COCc1ccco1 returned FBPA coupling cs 2.
For CCCOc1ccc(C(=O)Nc2cc(S(=O)(=O)N3CCOCC3)ccc2N2CCN(CC)CC2)cc1OC the results were RXFP1 antagonist 4, gsp antagonist -7%, Giardia killer -2 and gsp agonist 29%.
Screening O=C1NC(c2ccccc2)(c2ccccc2)C(=O)N1COP(=O)(O)O returned RXFP1 antagonist -9.
`Cc1ccc2c(c1)/C(=N/OS(=O)(=O)c1ccccc1)CCS2` gave RXFP1 antagonist 2, gsp antagonist -6%, Giardia killer 14 and gsp agonist -49%.
`O=S(=O)(Nc1c(S(=O)(=O)c2ccccc2)c2nc3ccccc3nc2n1C1CCCCC1)c1ccccc1` gave RXFP1 antagonist -72*, gsp antagonist -9%, Giardia killer -1, gsp agonist -10%, RXFP1 agonist 5% and FBPA coupling cs -53*.
For CN(C)c1ccc(NC(=O)CCSc2nc(-c3ccco3)cc(C(F)(F)F)n2)cc1 the results were RXFP1 antagonist -12 and RXFP1 agonist 3%.
`C=CCOC(=O)/C=C/NC(=O)/C=C/C=C/CCCCCCCC(C)O` (stereo not given) gave FBPA coupling cs 7.
`Cc1ccc2c(=O)cc(C(=O)Nc3ccc(S(=O)(=O)N4CCCCCC4)cc3)oc2c1C` gave RXFP1 antagonist -7 and RXFP1 agonist 2%.
